Screens deposited in PubChem BioAssay by National Center for Advancing Translational Sciences (NCATS).
Pf growth 48h – inhibits P. falciparum growth in the first generation, 48 h. P. falciparum luciferase growth in erythrocytes, 48 h. Potency, µM (doses to about 28.7 µM), for the others: top-dose activity change, negative = inhibition, hits mostly inhibitors. actives 5.9% (n = 310,000). AID 504832; note: potency is the fitted concentration of half-maximal effect; % is set by controls: 0 for no effect and ±100 for the full control effect
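Cell-based growth assay: transgenic P. falciparum expressing firefly luciferase, cultured in red cells within RPMI 1640 containing 0.5% w/v Albumax, 24 mM bicarbonate and gentamycin. A drop in luciferase activity indicates inhibition.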
Pf growth 96h – inhibits malaria parasite growth, 96 h; P. falciparum luciferase reporter growth, 96 h; actives 6.9% (n = 320,000); Potency, µM (highest dose often 28.7 µM), without a hit: at the top dose activity change, negative = inhibition, most hits filed as inhibitors; note: potency is the fitted concentration of half-maximal effect; % is set by controls: 0 for no effect and ±100 for the full control effect
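Two parasite generations (96 h, 37 C, 5% CO2) of compound exposure in infected erythrocytes (0.05% parasitemia, 2% hematocrit). Luciferase-reporter P. falciparum; decreased luminescence indicates inhibited growth, aimed at apicoplast-acting delayed death.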
AMA1-RON2 inh – AMA1-RON2 (P. falciparum) interaction inhibition. actives 0.2% (n = 360,000). AlphaScreen AMA1-biotinylated RON2 peptide binding. Potency, µM (highest dose often 58.2 µM), for inactives: at the highest dose activity change, negative = inhibition, usual class: inhibitors;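 note: potency is the fitted concentration of half-maximal effect; 0% = vehicle wells and -100% = peptide control; nearly all actives have a fitted effect of over 45% in size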
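AMA1 (3D7) with his tag at 25 nM final met compounds first, then biotinylated RON2 peptide at 25 nM; detection used donor plus acceptor beads, 10 µg/mL apiece, read by AlphaScreen after 30 min at room temperature.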
SARS PLP yeast – inhibitors of SARS-CoV papain-like protease in yeast. S. cerevisiae expressing SARS-CoV PLpro, growth rescue. Potency, µM (titrated, usually from 32.9 µM), without a hit: at the highest dose activity, positive = growth rescue, hits mostly activators. actives 0.19% (n = 330,000); calls by dose curve; note: potency is the fitted concentration of half-maximal effect; 0% is about no effect; nearly all actives have a fitted effect of over 55% in size
Shiga toxin inh – inhibitors of Shiga toxin in Vero cells; Vero cells, Shiga toxin protein synthesis inhibition reporter; actives 9.2% (n = 290,000); AID 2315; inhibition, % at 38.7 µM; in the data active = inhibition mostly above about 28%, no sharp cut-off; inactive = mostly below about 43%; note: 0% is about no effect
CHX counter – affects cycloheximide protein synthesis inhibition readout, counter-screen; cell reporter, cycloheximide protein synthesis inhibition counterscreen; max response, %; actives 12% (n = 300,000); AID 2314; in the data active = max response mostly above about 13%, no sharp cut-off; inactive = mostly below about 14%; note: read at 38.3 µM for the half of the compounds with a filed dose; 0% is about no effect
* marks the source's active call; other numbers are inactive results; i = inactive; ? = inconclusive; nt = no result shown; [ ] = remark or other dose. Hits are enriched below; roughly 19% of the tested compounds scored in any of these assays. Unless noted, calls come from the whole dose curve; as a rule, active = well fitted curve in the direction sought with a large enough effect; inconclusive = small, poorly fitted or top-dose-only effect, or another doubt; inactive = no such curve, though single readings can be large; an effect the other way counts as inactive or inconclusive.

SMILES	Pf growth 48h	Pf growth 96h	AMA1-RON2 inh	SARS PLP yeast	Shiga toxin inh	CHX counter
O=C(/C=C/Nc1ccc(F)cc1Br)c1ccccc1	54%	2%	-6%	-1%	40*	39*
COc1ccc2oc(C(=O)OC(C)C(=O)N3C(C)CCCC3C)c(C)c2c1 (centres undefined)	nt	nt	-14%	-12%	nt	nt
CCCC1C(=O)Nc2ccccc2N1C(=O)c1cccc(C)c1 (centres undefined)	-14%	-32%	12%	0%	-7	-2
O=C(NC(=S)Nc1ccccc1[N+](=O)[O-])c1ccccc1Cl	-29%	19%	21%	-1%	125*	48*
O=C(CC1C[C@H](C(=O)N2CCOCC2)[C@@]2(CCC3CCCC3)c3[nH]c4ccccc4c3CCN2C1=O)NCc1cccc(C(F)(F)F)c1 (some centres undefined)	nt	nt	-8%	nt	nt	nt
COc1ccc(-n2c(Cc3cccn3C)nnc2SCC(=O)Nc2ccc(C(C)=O)cc2)cc1	nt	0.47µM*	6%	6%	-4	-2
CN(C(=O)c1ccccc1C(=O)OCC(=O)c1ccc(Br)cc1)c1ccccc1	?	12µM*	-21%	-4%	nt	nt
CCCS(=O)(=O)c1c(S(=O)(=O)CCC)c2cnccn2c1C(=O)c1ccc(OC)cc1	10µM*	?	0%	-1%	8	1
Cc1c(C(=O)N(C)CC(=O)Nc2cccc(F)c2)oc2c(Cl)cccc12	2.6µM*	1.5µM*	-6%	-1%	nt	nt
Cc1noc(C)c1COC(=O)c1csc2c1CCC(C)C2 (centres undefined)	12µM*	?	-8%	-8%	nt	nt
Cc1cccc(OCC(=O)O/N=C(\N)c2ccccn2)c1	132%	69%	31%	-1%	62*	52*
CS(=O)(=O)c1ccccc1-c1nc(-c2cccc(Cl)c2)no1	?	34%	-3%	-3%	17	9
CCOc1ccccc1NC(=O)Cn1c(=O)n(-c2ccccc2)c(=O)c2oc3ccccc3c21	18%	25%	8%	21%	-10	0
O=C(Nc1ccccc1)c1cc(C2CCCCN2C(=O)OCCF)on1 (centres undefined)	nt	nt	10%	nt	nt	nt
CC(Sc1nnc(COc2ccc(Cl)cc2)n1Cc1ccco1)C(=O)N1CCNC1=O (centres undefined)	?	8.3µM*	-18%	-12%	nt	nt
COc1ccc(C(C(=O)NC2CCCCC2)N(C(=O)c2cccs2)c2ccc3c(c2)OCO3)cc1 (centres undefined)	?	?	4%	3%	-11	-3
Cc1cc(C(O)c2ncc(-c3ccc(Cl)cc3)[nH]2)ccc1F (centres undefined)	nt	nt	-10%	nt	nt	nt
CC(O)CN1CC(O)=C(c2nc3ccccc3s2)C1=N (centres undefined)	10%	2%	2%	1%	21	17*
COc1cc(CN2CCN(C(=O)c3ccc(-c4ccccc4)cc3)CC2)cc(OC)c1OC	14%	-4%	?	0%	98*	19*
COc1cc([C@@H]2CC=C(C(=O)O)CN2S(=O)(=O)c2ccc(C)cc2)cc(OC)c1OC	?	32%	-4%	0%	nt	nt
N#Cc1ccccc1Cn1cc(/C=N/Nc2ccc([N+](=O)[O-])cn2)c2ccccc21	?	5.2µM*	-6%	0%	5	-1
CCOC(=O)c1[nH]c2ccc(Br)cc2c1NC(=O)CCN1CCCCC1	?	?	nt	-2%	-10	2
Cc1cc(C(=O)COC(=O)c2ccc(Br)o2)c(C)n1Cc1ccco1	72%	48%	nt	-7%	97*	52*
COc1ccc(-c2csc(N3CCN(S(=O)(=O)c4ccc5c(c4)NC(=O)CO5)CC3)n2)cc1	8.3µM*	12µM*	3%	-3%	-3	-4
Cc1cnc(C(=O)OCC(=O)c2c(N)n(CC(C)C)c(=O)n(C)c2=O)cn1	?	21%	9%	-6%	nt	nt
SMILES	Pf growth 48h	Pf growth 96h	AMA1-RON2 inh	SARS PLP yeast	Shiga toxin inh	CHX counter
Oc1ccc(Cl)cc1/C=C/c1ccc2cccc(O)c2n1	?	-5%	60%	-6%	61*	29*
COc1ccc(CCNC(=O)C(=O)NCC2OCCN2S(=O)(=O)c2ccc(OC)c(OC)c2)cc1OC (centres undefined)	0%	?	-4%	4%	16	-4
C[C@H]1NC(=O)[C@]2(C)[C@@H](c3ccccc3)[C@H]3COc4ccccc4[C@H]3N2C1=O	nt	nt	13%	nt	nt	nt
O=C(N/N=C/c1ccncc1)c1ccc(OCc2ccccc2)cc1	?	?	0%	-1%	25	1
Cc1ccc(/C=C/C(=O)Nc2ccc(S(=O)(=O)Nc3onc(C)c3C)cc2)cc1	25%	1%	6%	-3%	2	-3
C[C@H]1C=C(C(=O)NC2CC2)O[C@@H](OCc2ccc(CO)cc2)C1	47%	65%	2%	3%	43	13*
O=C(Nc1ccn(Cc2c(F)c(F)cc(F)c2F)n1)c1cccc(Cn2cc([N+](=O)[O-])cn2)c1	nt	9.3µM*	0%	7%	31	8
CSc1nsc(SCC(=O)Nc2ccc3c(c2)OCCO3)n1	191%	nt	5%	-7%	94	41*
Cc1nc(N2CCC3(CC2)OCCO3)c2nnn(Cc3ccccc3F)c2n1	nt	-14%	-7%	-14%	57*	43*
Cc1ccc(-n2nnnc2-c2nc3ccccc3s2)cc1	-18%	?	8%	-5%	51*	15*
COc1ccccc1C1C2=C(N=C3SCC(=O)N31)c1ccccc1CC2 (centres undefined)	?	?	5%	-5%	23	-2
CN(C)CCN(C(=O)c1ccc2c(c1)OCCO2)c1nc2ccc(Cl)cc2s1	46%	?	0%	0%	36	27*
COCCCn1c(SCC(=O)Nc2ccc(C)cc2)nc2ccccc2c1=O	25%	25%	-5%	-1%	56*	13
CCCn1c(C)cc(/C=C(\C#N)C(=O)OCC(=O)NC(=O)NCC)c1C	1%	nt	-2%	-2%	18	6
Cc1cc(C)cc(Oc2nc3ccccn3c(=O)c2/C=C(\C#N)C(=O)NC2CCS(=O)(=O)C2)c1 (centres undefined)	?	-17%	14%	-2%	23	-3
COc1cc(S(=O)(=O)N2CCCCC2)ccc1NC(=O)c1ccc(F)cc1	8%	10µM*	-15%	-2%	-14	1
NS(=O)(=O)c1ccc(CNS(=O)(=O)c2cc(Cl)ccc2Cl)cc1	-2%	2%	2%	0%	5	-4
CCOC(=O)c1ccc(NC(=O)c2nc[nH]c2C(=O)NC2CCN(C(=O)OC(C)(C)C)CC2)cc1	10µM*	?	133%	9%	17	3
CC(C)N1CCN(Cc2nc(-c3ccccc3)cs2)CC1CCO (centres undefined)	32%	4%	12%	2%	24	20*
Cc1ccc(C(=O)CCNc2ccc(F)c(Cl)c2)o1	5%	44%	-4%	-5%	3	-2
CCc1ccc(-c2csc(NC(=O)COC(=O)CCc3nc4ccccc4s3)n2)cc1	176%	435%	nt	21%	53*	48*
O=C(NC1CC1)C1=C[C@@H](c2ccccc2)C[C@@H](OCc2ccc(CO)cc2)O1	?	?	5%	1%	-7	2
